From PubChem BioAssay
The source made the active and inactive calls. Unless noted, how the calls were made is not given here.

Assays:
[1] = HepG2 liver cancer cell viability effects, profiling panel, resazurin fluorescence, 24 h, PK04 Diversity Set (AID 1172); settings: higher = more signal; further: test concentration not given here
[2] = basal S. cerevisiae growth modulation, no modifier, primary screen, OD600, strain BY4716, 24 h, basal condition (AID 1173); settings: OD600, 24 h, higher = more signal, called active from +8 up or from −8 down
[3] = MM1S myeloma cell viability, profiling panel, resazurin fluorescence, basal, 24 h, PK04 Diversity Set (AID 1174); settings: higher = more signal, called active from +8 up or from −8 down;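 further: MM1S multiple myeloma cell line; test concentration not given here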
[4] = target: Dihydroorotate dehydrogenase (quinone), mitochondrial (Plasmodium falciparum (isolate 3D7)) (UniProt Q08210); experiment: PfDHODH enzyme inhibitors, primary screen, biochemical, C-terminal His tag, absorbance 600 nm (AID 1175); settings: DCIP absorbance 600 nm, higher = more signal, called active from +8 up or from −8 down;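 further: recombinant parasite enzyme with a five histidine tag at its C terminus; test concentration not given here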
[5] = P. aeruginosa biofilm formation inhibitors, primary screen, strain PAO1, LB-PBS medium, absorbance 600 nm (AID 1176); further: test concentration not given here; settings: P. aeruginosa PAO1 growth/biofilm, A600, 12 h; higher = more signal
[6] = S. cerevisiae RM11-1a growth modifiers, primary screen, strain RM11-1a, OD600, basal, 24 h (AID 1177); settings: OD600, 24 h, higher = more signal, called active from +8 up or from −8 down;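 further: cultures grown under basal conditions with no added stressor; test concentration not given here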
[7] = E. coli acrAB mutant growth effects, primary screen, E. coli filamentation inducers, strain DRC39, OD650, 24 h (AID 1178); settings: higher = more signal, called active from +8 up or from −8 down;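 further: growth measured as culture turbidity by optical density at 650 nm; test concentration not given here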
[8] = E. coli acrAB mutant growth effects, primary screen, E. coli filamentation inducers, strain DRC39, OD650, 48 h (AID 1179);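 further: screen aims at cell division blockers that make cells filament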; settings: E. coli DRC39 delta-acrAB growth, higher = more signal, called active from +8 up or from −8 down
[9] = RPMI8226 myeloma cell viability, profiling panel, resazurin fluorescence, basal, 24 h, PK04 Diversity Set (AID 1180); settings: higher = more signal;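 further: RPMI8826 multiple myeloma cell line at 5000 cells per well; test concentration not given here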
[10] = target: E3 ubiquitin-protein ligase XIAP (Homo sapiens) (UniProt P98170); experiment: XIAP binders, primary screen, biophysical, small-molecule microarray, fluorescence 635 nm (AID 1181); settings: small-molecule microarray binding, higher = more signal;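 further: score merges 667 nm emission and signal to noise over triplicate slides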
E3 ubiquitin-protein ligase XIAP (Homo sapiens), sequence (P98170 whole entry, looked up): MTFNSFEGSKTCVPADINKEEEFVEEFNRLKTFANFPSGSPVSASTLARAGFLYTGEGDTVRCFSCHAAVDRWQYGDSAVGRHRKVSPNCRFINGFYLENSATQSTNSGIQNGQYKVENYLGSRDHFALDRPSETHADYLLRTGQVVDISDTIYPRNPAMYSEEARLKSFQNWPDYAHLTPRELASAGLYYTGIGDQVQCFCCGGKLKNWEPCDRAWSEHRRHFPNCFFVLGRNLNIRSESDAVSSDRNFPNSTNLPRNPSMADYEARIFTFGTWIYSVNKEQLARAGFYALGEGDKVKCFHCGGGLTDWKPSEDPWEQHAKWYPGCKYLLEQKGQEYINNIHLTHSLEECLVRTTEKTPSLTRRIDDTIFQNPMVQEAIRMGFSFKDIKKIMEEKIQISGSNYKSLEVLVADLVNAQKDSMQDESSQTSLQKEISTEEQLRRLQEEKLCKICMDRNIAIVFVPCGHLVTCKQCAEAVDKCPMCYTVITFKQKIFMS

Dihydroorotate dehydrogenase (quinone), mitochondrial (Plasmodium falciparum (isolate 3D7)), sequence (Q08210 whole entry, looked up): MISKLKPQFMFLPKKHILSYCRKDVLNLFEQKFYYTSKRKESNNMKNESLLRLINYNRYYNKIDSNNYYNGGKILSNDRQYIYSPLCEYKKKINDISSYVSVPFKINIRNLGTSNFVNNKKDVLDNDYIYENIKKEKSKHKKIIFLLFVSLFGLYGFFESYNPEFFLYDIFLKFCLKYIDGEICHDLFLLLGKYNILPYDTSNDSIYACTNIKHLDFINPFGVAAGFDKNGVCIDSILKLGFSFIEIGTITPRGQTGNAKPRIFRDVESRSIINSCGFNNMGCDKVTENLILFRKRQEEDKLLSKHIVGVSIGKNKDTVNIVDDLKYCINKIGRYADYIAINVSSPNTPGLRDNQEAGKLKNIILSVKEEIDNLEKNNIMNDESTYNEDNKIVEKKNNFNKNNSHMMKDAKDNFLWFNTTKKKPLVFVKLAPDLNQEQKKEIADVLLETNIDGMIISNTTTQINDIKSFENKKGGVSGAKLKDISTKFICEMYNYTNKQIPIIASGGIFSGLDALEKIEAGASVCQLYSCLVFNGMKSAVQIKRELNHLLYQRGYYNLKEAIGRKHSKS

SMILES	z-score [1]	z-score [2]	z-score [3]	composite z-score [4]	z-score [5]	z-score [6]	z-score [7]	z-score [8]	z-score [9]	composite z-score [10]
CCOC(=O)NN=C1C[C@@H](O)[C@@H](O)[C@@H]2[C@@H]3C(=O)N(C4CCCCC4)C(=O)[C@@H]3CC[C@@H]12	-0.252	0.126 (inactive)	-0.292 (inactive)	-1.71 (inactive)	0.283 (inactive)	-0.845 (inactive)	-0.959 (inactive)	-0.499 (inactive)	-0.145	-0.102
O=C(CS)NCCCCCNC(=O)[C@H]1C[C@H]2C(=O)N3CCC[C@H]3C(=O)N2[C@H]1c1cccc(OCCO)c1	0.0716	-0.358 (inactive)	0.85 (inactive)	0.274 (inactive)	-0.667 (inactive)	0.18 (inactive)	-0.201 (inactive)	0.36 (inactive)	0.472	0.0785
C=CCN1C(=O)[C@]2(O[C@H](CCn3cc(CCO)nn3)[C@@H]([Si](C)(C)c3ccc(OC)cc3)[C@@H]2C)c2cc(N3CCOC3=O)ccc21	-0.0584	-0.528 (inactive)	-0.368 (inactive)	-0.173 (inactive)	0.614 (inactive)	0.817 (inactive)	-0.815 (inactive)	-1.18 (inactive)	-0.789	-0.124
COc1ccccc1CN1C(=O)c2ccccc2[C@@]2(Cc3ccccc3N(C(C)C)C2=O)[C@@H]1c1ccc(CO)cc1	-0.643	0.439 (inactive)	-0.647 (inactive)	-3.28 (inactive)	0.376 (inactive)	-1.56 (inactive)	0.549 (inactive)	1.14 (inactive)	-0.457	0.161
CC1CC/C=C\[C@H]2OC34C=CCN(C(C)C)C(=O)[C@H]3N(CCCO)C(=O)[C@@H]4C2C(=O)O1 (stereo not given in full)	0.49	-0.404 (inactive)	0.48 (inactive)	0.395 (inactive)	-0.91 (inactive)	-0.467 (inactive)	1.05 (inactive)	0.634 (inactive)	0.817	0.0131
CC(C)NC(=O)[C@@]1(C)c2ccccc2C(=O)N(Cc2cc(F)cc(C(F)(F)F)c2)[C@H]1c1ccc(CO)cc1	-0.0499	0.118 (inactive)	0.0847 (inactive)	0.0724 (inactive)	0.897 (inactive)	-0.0826 (inactive)	-0.0821 (inactive)	-0.043 (inactive)	-0.744	-0.157
COC(=O)[C@@]1(Cc2ccccc2)[C@H]2c3cc(C(=O)N4CCCC4)n(Cc4ccccn4)c3C[C@H]2CN1C(=O)c1ccccc1	-1.17	1.32 (inactive)	-1.45 (inactive)	0.553 (inactive)	1.79 (inactive)	0.957 (inactive)	-0.452 (inactive)	-0.551 (inactive)	-2.32	0.0737
COC(=O)[C@H](C)NC(=O)CCC1CC(OC(=O)NCCc2ccc(F)cc2)CC2(CCCC(COC(=O)NCCc3ccc(Cl)cc3)O2)O1 (stereo not given in full)	0.315	0.592 (inactive)	0.349 (inactive)	-0.532 (inactive)	0.45 (inactive)	0.825 (inactive)	0.718 (inactive)	0.942 (inactive)	0.761	-0.0918
CCOC(=O)CCN1C(=O)[C@H]2[C@H]3[C@H](O)C=CC(=O)[C@@H]3CC[C@H]2C1=O	-0.0089	0.454 (inactive)	0.606 (inactive)	0.231 (inactive)	0.0942 (inactive)	0.713 (inactive)	0.446 (inactive)	-0.689 (inactive)	0.353	0.0356
COc1ccc(O[C@H]2C=C[C@@H](c3ccccc3)O[C@@H]2CON=C[C@@H](C)[C@H](OCc2ccccc2)C(C)C)cc1	-0.821	0.742 (inactive)	-1.69 (inactive)	-0.896 (inactive)	-0.348 (inactive)	0.443 (inactive)	0.335 (inactive)	1.01 (inactive)	-0.854	0.144
Cc1cc2c(nc1C)CCCN2CC(C)ON=C1[C@H]2CCn3c(=O)n(-c4ccccc4)c(=O)n3[C@H]2[C@H](O)[C@@H]2O[C@H]12 (stereo not given in full)	-0.942	-0.286 (inactive)	-0.222 (inactive)	-0.153 (inactive)	0.381 (inactive)	-0.488 (inactive)	-1.05 (inactive)	-1.98 (inactive)	-0.745	0.0483
C=COC[C@H]1CN2[C@@H](CC[C@@H](C)[C@@H]2c2ccc(Br)cc2)C(=O)O1	0.524	-3.11 (inactive)	0.255 (inactive)	-0.613 (inactive)	0.523 (inactive)	-2.06 (inactive)	0.0556 (inactive)	-0.848 (inactive)	-0.555	-0.209
[N-]=[N+]=NCc1ccccc1C[C@]1(C(=O)NCc2ccccc2)N=C(c2ccc(OCCCO)cc2)O[C@H]1c1ccccc1N=[N+]=[N-]	-0.269	0.316 (inactive)	-1.53 (inactive)	0.294 (inactive)	1.68 (inactive)	-0.204 (inactive)	0.82 (inactive)	-0.0271 (inactive)	-2.15	-0.22
[N-]=[N+]=NCc1ccccc1[C@@H]1OC(c2ccc(OCCCO)cc2)=N[C@]1(Cc1ccccc1)C(=O)N1CCOCC1	-0.85	-0.833 (inactive)	-1.15 (inactive)	-0.0859 (inactive)	-0.208 (inactive)	0.165 (inactive)	0.559 (inactive)	0.917 (inactive)	-0.425	0.113
COc1ccc(O[C@H]2C=C[C@@H](c3ccccc3)O[C@@H]2COC(=O)N2CCCCC2)cc1	0.54	0.666 (inactive)	0.0872 (inactive)	0.0964 (inactive)	-0.139 (inactive)	-0.499 (inactive)	0.396 (inactive)	0.349 (inactive)	0.883	-0.234
c1ccc(C2NCCc3c2[nH]c2ccccc32)cc1 (stereo not given)	0.278	-2.91 (inactive)	-0.104 (inactive)	-11 (active)	0.107 (inactive)	-0.104 (inactive)	-0.832 (inactive)	-1.79 (inactive)	-0.326	0.0043
COC(=O)CC1OC1[C@H](C)[C@@H](OC)C(C)C (stereo not given in full)	-0.863	-4.59 (inactive)	-1.91 (inactive)	-3.39 (inactive)	0.699 (inactive)	0.748 (inactive)	0.487 (inactive)	0.293 (inactive)	-1.43	-0.313
O=C1C2C=CC(C(O)c3ccc([N+](=O)[O-])cc3)N(Nc3ccc([N+](=O)[O-])cc3)C2C(=O)N1c1ccccc1 (stereo not given)	-0.686	1.61 (inactive)	-0.858 (inactive)	1.2 (inactive)	1.64 (inactive)	1.44 (inactive)	-1.3 (inactive)	-1.09 (inactive)	-0.823	0.23
CC(C)CON=C1C[C@@H](O)[C@@H](O)[C@@H]2[C@@H]3C(=O)N(Cc4ccccc4)C(=O)[C@@H]3CC[C@@H]12	0.854	-0.608 (inactive)	0.334 (inactive)	-0.282 (inactive)	-0.495 (inactive)	0.407 (inactive)	0.426 (inactive)	0.918 (inactive)	0.731	-0.242
COc1ccc(O[C@H]2C=C[C@@H](c3ccccc3)O[C@@H]2COC(=O)CCC(C)=NO[C@H](C)c2cn([C@@H]3COC[C@H]3O)nn2)cc1	0.896	-0.419 (inactive)	-0.191 (inactive)	-4.78 (inactive)	-0.467 (inactive)	-0.572 (inactive)	-1.09 (inactive)	-0.033 (inactive)	0.18	-0.138
C=C(/C(=C/C[C@H](OC(C)=O)c1ccc(OCCO)cc1)c1cnc2ccccc2c1)C(C)C	1.93	-1.34 (inactive)	-0.97 (inactive)	-5.53 (inactive)	-0.092 (inactive)	-0.705 (inactive)	0.263 (inactive)	-0.511 (inactive)	-0.853	0.102
COC(=O)C1=C(C)[C@@H](O)[C@@H](C)[C@H](c2c(OC)c(OC)c(C)c(OC)c2OC)O1	-0.359	-0.195 (inactive)	-0.46 (inactive)	-0.218 (inactive)	0.368 (inactive)	0.0467 (inactive)	0.0595 (inactive)	-0.0569 (inactive)	-0.529	0.0101
C[C@@H]1CCC2C(=O)N(Cc3ccccc3)C[C@@H](O)CN2[C@H]1c1ccc(Br)cc1 (stereo not given in full)	0.644	-5.68 (inactive)	0.726 (inactive)	-1.3 (inactive)	0.924 (inactive)	-1.71 (inactive)	0.957 (inactive)	-1.25 (inactive)	0.39	-0.0009
CC(C)CON=C1C[C@@H](O)[C@@H](O)[C@@H]2[C@@H]3C(=O)N(C[C@@H]4CCCO4)C(=O)[C@@H]3CC[C@H]12	0.511	-0.138 (inactive)	-0.594 (inactive)	-0.849 (inactive)	0.884 (inactive)	-0.776 (inactive)	-0.353 (inactive)	0.0723 (inactive)	0.139	-0.174
CN1C(=O)C2C=CC(C(O)c3ccc(Br)cc3)N(N(c3ccccc3)c3ccccc3)C2C1=O (stereo not given)	-0.456	0.431 (inactive)	-1.19 (inactive)	1.02 (inactive)	1.01 (inactive)	1.32 (inactive)	-0.499 (inactive)	-0.283 (inactive)	-0.629	-0.0255
COC(=O)C1=C(C)N(Cc2ccccc2)[C@]23O[C@](C(=O)OC)(C(=O)N2[C@@H]1c1ccccc1)[C@H]1CCOC(=O)[C@H]13	0.338	0.424 (inactive)	0.444 (inactive)	1.01 (inactive)	-0.765 (inactive)	1.55 (inactive)	0.0676 (inactive)	-0.164 (inactive)	0.732	0.0896
